DAX1 inh-1: NR0B1 (DAX1) inhibition; P51843; HEK293 Gal4-DAX1 luciferase reporter, luminescence; inhibition, % at 6.75 µM; 340,000 compounds, 0.99% hits;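 active = inhibition above the mean over all tested compounds plus 3 SD, cut at about 4.2% in these data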;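 also: 0% = DAX1-transfected cells with DMSO and 100% = empty-vector control cells with DMSO; inhibition shows as a rise in luminescence from relieved DAX1 repression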
Target sequence (P51843 207-470 limits assumed): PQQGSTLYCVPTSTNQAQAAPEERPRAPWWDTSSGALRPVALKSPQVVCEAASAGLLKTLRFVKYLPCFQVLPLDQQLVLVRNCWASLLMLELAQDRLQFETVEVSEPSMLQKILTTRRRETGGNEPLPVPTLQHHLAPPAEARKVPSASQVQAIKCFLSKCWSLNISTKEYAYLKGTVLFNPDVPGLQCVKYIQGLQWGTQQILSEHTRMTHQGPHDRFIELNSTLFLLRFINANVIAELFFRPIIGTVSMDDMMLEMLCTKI
hcDAF-12 act: H. contortus DAF-12 activation, primary screen; HEK293 hcDAF-12 lit1-tk-luc reporter, luminescence; 0% DMSO, 100% Δ7-dafachronic acid; activation, % at 6.8 µM; 370,000 compounds, 1.4% hits; AID 652067;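 active = activation above the mean of all tested compounds plus 3 SD, cut at about 5.5% in these data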;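 also: 100% = response to 3 µM Δ7-dafachronic acid high control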
ssDAF-12 act: S. stercoralis DAF-12 activation, primary screen; HEK293 ssDAF-12/GRIP1 lit1-tk-luc reporter, luminescence; % of 3 µM dafachronic acid response; activation, % at 6.8 µM; 370,000 compounds, 1% hits;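 active = activation above the mean over all tested compounds plus 3 SD, cut at about 0.9% in these data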;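 also: 0% = DMSO-only wells and 100% = 3 µM delta7-dafachronic acid wells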
DAX1 inh-2: inhibitors of DAX1 repression of SF-1 activated StAR promoter | HEK293T StAR-luciferase reporter, SF-1/DAX-1 repression relief | inhibition, % at 6.8 µM | 370,000 compounds, 1.1% hits;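 active = inhibition above the mean over all tested compounds plus 3 SD, cut at about 3.6% in these data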;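 also: 0% = DAX-1 cells with DMSO and 100% = cells lacking DAX-1 with DMSO; higher inhibition means more luminescence from relief of DAX-1 repression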
hgDAF12 agonist: hgDAF-12 agonism, primary luciferase screen. 370,000 compounds, 1.8% hits. AID 687014. activation, % at 6.8 µM. HEK293 GAL4-hgDAF12 UAS-luciferase reporter, agonist luminescence; normalized to butyrate control;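 active = activation above a cutoff set at the mean of all screened compounds plus 3 SD, cut at about 10% in these data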;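 also: 0% = DMSO wells and 100% = sodium butyrate wells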
Active calls of the source: *; x = not tested or not shown. Hits are enriched below; roughly 4.1% of the tested compounds scored in any of these assays.

SMILES	DAX1 inh-1	hcDAF-12 act	ssDAF-12 act	DAX1 inh-2	hgDAF12 agonist
CCCCCC1C(=O)CCC1CC(=O)OC (stereo unspecified)	4.4*	0.2	-1.2	-0.5	2.3
COc1ccc(Cl)cc1-c1nc(SCC(=O)NC(C)C)n[nH]1	-0.8	-2.3	-2.0	-0.2	-1.7
COc1ccc(-n2c(C)cc(/C=C(\C#N)C(=O)NCc3ccco3)c2C)cc1	-0.7	-0.8	-0.2	-0.4	-0.6
COc1ccc2cc(CNCCOCCOCCNCc3ccc4cc(OC)ccc4c3)ccc2c1	0.2	-0.8	-1.4	1.0	-0.3
COc1ccc2nc(NC(=O)CSCC(=O)Nc3cc(C)on3)sc2c1	0.4	3.3	0.1	4.2*	7.6
COc1ccc(-c2noc(C3CCCN(C(=O)Nc4ccc(C)c(F)c4)C3)n2)cc1 (stereo unspecified)	x	-1.4	-1.2	-1.2	3.9
Cc1ccccc1/C=C/C1=NCCN1	-1.3	-0.1	1.2*	-0.9	-4.1
COCC#Cc1ccc2c(c1)O[C@H](CN(C)C(=O)c1ccccc1)[C@@H](C)CN([C@H](C)CO)S2(=O)=O	x	0.3	-1.4	-1.1	-2.8
C[C@H]1[C@@H](OC(=O)NCc2ccc(Cl)cc2)CC[C@@]23CCCN2C(=O)CCC[C@@H]13	x	-0.3	-0.6	x	-1.4
O=C(CCl)NNC(=O)c1c(O)c2ccccc2[nH]c1=O	-1.0	-0.6	-1.4	-1.3	-5.3
CC1=NN(C(=O)c2ccco2)C(O)(c2ccccc2)C1 (stereo unspecified)	6.3*	3.3	1.0*	0.6	10.9*
CCn1nc(C(=O)OCC(=O)Nc2nc(-c3ccc(OC)cc3)cs2)c2ccccc2c1=O	3.2	1.6	0.1	1.3	10.5*
COc1ccc(NC(=O)Nc2cccc(C)n2)c(OC)c1	-1.4	2.3	-0.5	1.5	0.9
CCC1=C(Nc2ccccc2)COC1=O	1.2	-1.1	-1.3	-0.3	-0.8
O=S(=O)(Nc1nccs1)c1cnc(Cl)c(Br)c1	0.6	4.7	-0.7	1.5	0.4
c1ccc(C2NCCc3ccccc32)cc1 (stereo unspecified)	2.1	-0.6	-1.1	0.2	0.8
O=C(NCc1ccco1)C1CCCN(S(=O)(=O)c2ccc(F)cc2)C1 (stereo unspecified)	x	-1.8	-1.3	0.5	-1.3
O=C(/C=C/c1nc2ccccc2s1)N1CCCCCC1	0.2	1.5	-0.6	2.7	11.1*
O=C(CCc1nc2ccccc2c(=O)[nH]1)N1CCCc2ccccc21	0.5	5.6*	1.3*	1.9	2.4
Cc1cc(O)cc(=O)n1-c1cc(C(F)(F)F)cc(C(F)(F)F)c1	x	-0.7	-1.1	0.8	3.4
CC(/C=C/C=C/c1ccccc1)=N/NC(=O)c1ccc2c(c1)OCCO2	-0.1	3.4	1.2*	1.1	4.4
Cc1ccc(Cn2cc(COC(=O)NCC(C)C)nn2)cc1	x	-2.4	-1.0	-0.2	-2.4
O=C(NC(c1ccc(F)cc1)c1ccc2ccccc2n1)C1CCN(Cc2cccc(C(F)(F)F)c2)CC1 (stereo unspecified)	x	-1.0	-1.4	3.7*	-4.8
CCCCS(=O)(=O)N1CCCc2nc(C)c(C)cc21	x	0.1	-1.2	0.5	2.7
Cc1c(C(=O)N/N=C/c2ccoc2)cccc1[N+](=O)[O-]	1.0	0.3	-1.0	0.1	0.9
SMILES	DAX1 inh-1	hcDAF-12 act	ssDAF-12 act	DAX1 inh-2	hgDAF12 agonist
CCN(CC(=O)Nc1ccc2c(c1)OCCO2)C(=O)c1ccc(CS(C)(=O)=O)cc1	2.5	0.0	-0.4	-6.1	0.6
CCOC(=O)[C@]12CCCC=C1N(CCCOC)C(=O)[C@@H]2CC(=O)NCC12CC3CC(CC(C3)C1)C2	x	-2.7	-1.6	-0.2	-2.7
CN1CCC(=O)N([C@H](CN=[N+]=[N-])Cc2ccccc2)CC1	0.9	-1.5	-1.4	-0.4	-1.1
O=C(COC(=O)c1cc(=O)c2ccccc2o1)NC1CCCC1	-0.5	-0.4	-1.2	0.5	0.3
COC(=O)c1c(N=CN(C)C)c(C#N)c2n1CCCC2	6.0*	-1.3	-1.3	-0.7	-2.3
O=C(O)c1ccc(C=NNC(=O)c2ccccc2NS(=O)(=O)c2cccs2)cc1	2.4	-0.9	-1.4	3.7*	-1.9
Cc1ccc(C(=O)NCC(=O)Nc2ccc3c(c2)CCC3)cc1	3.8	2.7	-0.8	1.5	3.9
O=C(Cc1ccccc1[N+](=O)[O-])N1CCc2ccccc2C1	0.5	4.2	1.1*	0.6	10.9*
CN(C)/N=C/c1ccc(OS(=O)(=O)c2ccccc2)cc1	2.5	1.6	-1.1	1.9	11.0*
CN1CCN(c2ccc(NC(=O)c3sc4ccccc4c3Cl)cc2)CC1	3.0	0.7	-1.2	1.2	10.6*
COC(=O)C[C@H]1C[C@H]2c3cc(NC(=O)Cc4ccncc4)ccc3O[C@H]2[C@@H](CO)O1	-0.3	0.0	-1.2	0.3	-1.5
CCN(CC)c1ccc(C(=O)Nc2ccccc2)cc1[N+](=O)[O-]	-0.2	0.0	-0.4	0.4	12.3*
C[C@@H](c1ccccc1)N1C[C@H](COCc2ccccc2)Oc2cc(N3CCC[C@@H]3CO)ccc2S1(=O)=O	x	1.1	-0.8	0.4	1.2
Cc1nc2sc(C(=O)c3ccccc3)c(N)c2c(C)c1C	1.3	-0.3	-1.1	-0.6	6.0
O=C1c2ccccc2C(=O)N1c1ccccc1	5.2*	-2.1	-1.6	0.0	0.8
CCN(CC)CCNC(=O)c1ccc(NC(=O)c2cccc(S(=O)(=O)N3c4ccccc4CC3C)c2)cc1 (stereo unspecified)	-0.3	-0.2	-0.6	1.9	0.6
CCc1cccc(NC(=O)Cn2ncn3c(cc4ccccc43)c2=O)c1	0.4	6.4*	0.0	-0.8	1.0
O=C(c1ccccc1)N1CCN(S(=O)(=O)c2ccc(Cl)c(C(F)(F)F)c2)CC1	0.8	0.6	-0.9	1.2	-0.4
CC(=O)c1cccc(NC(=O)CSc2nnnn2C2CCCC2)c1	2.6	2.5	-0.6	-0.4	1.8
O=C1c2ccccc2C(=O)C1Cc1cccc2ccccc12	-0.9	4.1	0.9*	0.8	3.0
S=C(N=Nc1ccccc1)NNc1ccccc1	3.2	11.3*	0.1	3.2	12.5*
CCOC(=O)Nc1ccc2c(C)cc(=O)oc2c1	0.4	2.0	-0.9	1.1	10.9*
O=c1oc2ccc(Cl)cc2nc1/C=C(\O)c1cccs1	3.1	5.6*	-0.4	2.3	2.8
COc1cccc(NC(=O)n2nc(N)cc2-c2ccc(Cl)cc2)c1	-0.6	-0.1	-0.6	-0.6	12.0*
COc1ccc(C)cc1-n1nnnc1SCC1CCCO1 (stereo unspecified)	-1.1	1.7	-0.5	-0.7	-1.1

Source: PubChem
